# Test results from the supplement of paper PMC9262897, “Low-cost anti-mycobacterial drug discovery using engineered E. coli” (Nature Communications, 2022).
# Where a name gives a salt, the structure may show the parent alone. ± gives the standard deviation of the averaged measurements.
# Key:
# Assay in all cases: growth (OD600 after 10 h); higher = more growth (less inhibition)
# [1] = test system: E. coli TESEC Alr+ wild-type control; conditions: compound 0.1 mM; raw OD600 reference: median of DMSO wells 0.241, cell-free background 0.041
# Procedure: (§1)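 TESEC Mtb Alr E. coli, or the Alr+ wild-type control, in 384-well plates with Prestwick library compounds at 0.1 mM and 1% DMSO, across arabinose induction levels of 1E3 to 1E7 nM. Growth is read as OD600 after 10 h at 37 °C in triplicate biological replicates.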
# [2] = test system: E. coli TESEC Mtb Alr; conditions: compound 0.1 mM
# Procedure: as §1
# [3] = test system: E. coli TESEC Mtb Asd; conditions: compound 0.1 mM
# Procedure: (§2)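 TESEC E. coli strains in which the native enzyme is deleted and replaced by arabinose-inducible Mtb Asd, DapB, CysH or TrpD, each grown in its selective medium. Strains were screened against the Prestwick library at 0.1 mM and 1% DMSO in 384-well format at low and high arabinose induction. Growth is read as OD600 after 10 h in triplicate.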
# [4] = test system: E. coli TESEC Mtb DapB; conditions: compound 0.1 mM
# Procedure: as §2
# [5] = test system: E. coli TESEC Alr+ wild-type control; conditions: compound 0.1 mM; raw OD600 reference: median of DMSO wells 0.49, cell-free background 0.052
# Procedure: (§3)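 TESEC Mtb Alr E. coli (ΔaraC ΔtolC ΔentC Δalr ΔdadX, arabinose-inducible Mtb Alr) or the Alr+ wild-type control strain, grown in defined M9-fructose medium without D-alanine in 96-well plates with Prestwick library compounds at 0.1 mM and 1% DMSO. Low Alr induction is 0.1 µM arabinose and high induction is 10 mM arabinose.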
# [6] = test system: E. coli TESEC Mtb Alr; conditions: compound 0.1 mM; remark: listed apart in the source
# Procedure: as §3
# [7] = arabinose 1000 nM, raw OD600 reference: median of DMSO wells 0.294, cell-free background 0.041
# [8] = arabinose 10000 nM, raw OD600 reference: median of DMSO wells 0.264, cell-free background 0.041
# [9] = arabinose 100000 nM, raw OD600 reference: median of DMSO wells 0.201, cell-free background 0.041
# [10] = arabinose 1000000 nM, raw OD600 reference: median of DMSO wells 0.193, cell-free background 0.041
# [11] = arabinose 10000000 nM, raw OD600 reference: median of DMSO wells 0.146, cell-free background 0.041
# [12] = arabinose induction (level): High, raw OD600 reference: median of DMSO wells 0.331, cell-free background 0.041
# [13] = arabinose induction (level): Low, raw OD600 reference: median of DMSO wells 0.417, cell-free background 0.041
# [14] = arabinose induction (level): High, raw OD600 reference: median of DMSO wells […], cell-free background 0.041
# [15] = arabinose induction (level): Low, raw OD600 reference: median of DMSO wells 0.227, cell-free background 0.041
# [16] = arabinose 100 nM, raw OD600 reference: median of DMSO wells 0.413, cell-free background 0.052
# [17] = arabinose 10000000 nM, raw OD600 reference: median of DMSO wells […], cell-free background 0.052
Structure (SMILES),growth [1],"growth [2, 7]","growth [2, 8]","growth [2, 9]","growth [2, 10]","growth [2, 11]","growth [3, 12]","growth [3, 13]","growth [4, 14]","growth [4, 15]",growth [5],"growth [6, 16]","growth [6, 17]"
CCOc1ccc(Cc2nccc3cc(OCC)c(OCC)cc23)cc1OCC [Ethaverine hydrochloride],0.0471 ± 0.00059,0.0509 ± 0.0018,0.0528 ± 0.018,0.0664 ± 0.025,0.0659 ± 0.033,0.0686 ± 0.015,0.228 ± 0.0076,0.1635 ± 0.0016,0.156 ± 0.0076,0.165 ± 0.017,0.377 ± 0.051,0.403 ± 0.0076,0.0633 ± 0.0024
NC(=O)C(c1ccccc1)(c1ccccc1)[C@@H]1CCN(CCc2ccc3c(c2)CCO3)C1 [Darifenacin hydrobromide],0.163 ± 0.011,0.216 ± 0.0036,0.292 ± 0.0043,0.16 ± 0.02,0.0999 ± 0.0027,0.146 ± 0.011,0.156 ± 0.033,0.276 ± 0.01,0.186 ± 0.0081,0.205 ± 0.015,0.403 ± 0.013,0.411 ± 0.0056,0.272 ± 0.016
C#C[C@]1(O)CC[C@H]2[C@@H]3[C@H](C)CC4=C(CCC(=O)C4)[C@H]3CC[C@@]21C [Tibolone],0.141 ± 0.0097,0.162 ± 0.017,0.155 ± 0.031,0.15 ± 0.021,0.0695 ± 0.00095,0.148 ± 0.0066,0.167 ± 0.036,0.316 ± 0.047,0.17 ± 0.0045,0.172 ± 0.0081,0.393 ± 0.015,0.362 ± 0.046,0.137 ± 0.003
"CC1(O)CCOC(=O)C1 (stereo unspecified) [Mevalonic-D, L acid lactone]",0.244 ± 0.0056,0.304 ± 0.017,0.271 ± 0.0041,0.186 ± 0.019,0.203 ± 0.0065,0.141 ± 0.0074,0.269 ± 0.027,0.402 ± 0.022,0.183 ± 0.011,0.206 ± 0.024,0.506 ± 0.11,0.394 ± 0.03,0.349 ± 0.015
Oc1c(I)cc(Cl)c2cccnc12 [Clioquinol],0.0473 ± 0.0055,0.0429 ± 0.0016,0.0409 ± 0.00085,0.0461 ± 0.0025,0.0417 ± 0.00053,0.0513 ± 0.0023,0.0601 ± 0.0098,0.0661 ± 0.016,0.0573 ± 0.0004,0.0551 ± 0.0021,0.0685 ± 0.0091,0.0741 ± 0.02,0.0669 ± 0.011
CCN(CC)CCNC(=O)COc1ccc(OC)cc1 [Mefexamide hydrochloride],0.24 ± 0.0042,0.285 ± 0.019,0.2683 ± 0.0018,0.196 ± 0.01,0.182 ± 0.0058,0.143 ± 0.0038,0.304 ± 0.1,0.411 ± 0.013,0.225 ± 0.041,0.227 ± 0.026,0.501 ± 0.067,0.421 ± 0.0097,0.343 ± 0.0047
CN(C)CCn1nnnc1SCC1=C(C(=O)O)N2C(=O)[C@@H](NC(=O)Cc3csc(N)n3)[C@H]2SC1 [Cefotiam hydrochloride],0.11 ± 0.0087,0.039 ± 0.0012,0.0413 ± 0.00046,0.0507 ± 0.0078,0.045 ± 0.00078,0.0878 ± 0.0087,0.265 ± 0.012,0.34 ± 0.061,0.218 ± 0.018,0.195 ± 0.019,0.166 ± 0.096,0.0473 ± 0.0012,0.244 ± 0.049
C=CCOC(Cn1ccnc1)c1ccc(Cl)cc1Cl (stereo unspecified) [Enilconazole],0.0491 ± 0.0028,0.0495 ± 0.0068,0.0424 ± 0.00087,0.0459 ± 0.0018,0.043 ± 0.0011,0.0488 ± 0.0025,0.0691 ± 0.01,0.0619 ± 0.0052,0.0767 ± 0.0029,0.0764 ± 0.0069,0.11 ± 0.01,0.193 ± 0.0082,0.0627 ± 0.0022
CCC(=O)[C@@]1(C)[C@H](C)C[C@H]2[C@@H]3CCC4=CC(=O)C=C[C@]4(C)[C@H]3[C@@H](O)C[C@@]21C [Rimexolone],0.216 ± 0.0076,0.275 ± 0.019,0.248 ± 0.0084,0.139 ± 0.005,0.148 ± 0.0067,0.132 ± 0.0029,0.203 ± 0.03,0.41 ± 0.047,0.197 ± 0.0062,0.209 ± 0.026,0.459 ± 0.021,0.414 ± 0.019,0.365 ± 0.038
C[C@H](CCC(=O)O)[C@H]1CC[C@H]2[C@@H]3CC[C@@H]4C[C@H](O)CC[C@]4(C)[C@H]3CC[C@]12C [Lithocholic acid],0.255 ± 0.011,0.312 ± 0.011,0.266 ± 0.0075,0.207 ± 0.012,0.169 ± 0.0078,0.173 ± 0.0071,0.462 ± 0.008,0.404 ± 0.022,0.214 ± 0.011,0.229 ± 0.021,0.386 ± 0.047,0.325 ± 0.037,0.3 ± 0.017
CN/C(=N\CCSCc1nc[nH]c1C)NC#N [Cimetidine],0.249 ± 0.0059,0.295 ± 0.023,0.252 ± 0.0057,0.216 ± 0.028,0.179 ± 0.00087,0.142 ± 0.0033,0.376 ± 0.1,0.376 ± 0.045,0.181 ± 0.012,0.206 ± 0.025,0.545 ± 0.0056,0.409 ± 0.0072,0.337 ± 0.019
CCN(CC)C(=O)Nc1ccc(OCC(O)CNC(C)(C)C)c(C(C)=O)c1 (stereo unspecified) [Celiprolol HCl],0.215 ± 0.0023,0.292 ± 0.0042,0.247 ± 0.0042,0.221 ± 0.028,0.171 ± 0.0053,0.135 ± 0.0071,0.245 ± 0.048,0.341 ± 0.089,0.192 ± 0.009,0.264 ± 0.058,0.455 ± 0.027,0.421 ± 0.0097,0.356 ± 0.014
N#Cc1cc(NC(=O)C(=O)O)c(Cl)c(NC(=O)C(=O)O)c1 [Lodoxamide],0.264 ± 0.0031,0.315 ± 0.006,0.2862 ± 0.0018,0.173 ± 0.0062,0.205 ± 0.013,0.134 ± 0.0054,0.228 ± 0.029,0.366 ± 0.035,0.222 ± 0.018,0.235 ± 0.03,0.579 ± 0.069,0.404 ± 0.014,0.348 ± 0.024
CC(CCc1ccc(O)cc1)NCCc1ccc(O)c(O)c1 (stereo unspecified) [Dobutamine hydrochloride],0.116 ± 0.0039,0.227 ± 0.021,0.174 ± 0.0051,0.198 ± 0.0044,0.116 ± 0.0039,0.115 ± 0.0067,0.176 ± 0.006,0.165 ± 0.029,0.19 ± 0.02,0.167 ± 0.02,0.539 ± 0.008,0.409 ± 0.0099,0.343 ± 0.018
N=C(N)N/N=C/c1c(Cl)cccc1Cl [Guanabenz acetate],0.189 ± 0.012,0.224 ± 0.0084,0.2721 ± 0.00092,0.221 ± 0.021,0.144 ± 0.005,0.168 ± 0.0024,0.31 ± 0.039,0.432 ± 0.026,0.194 ± 0.0026,0.258 ± 0.065,0.453 ± 0.026,0.408 ± 0.0073,0.318 ± 0.011
CNCC(O)c1ccc(O)c(O)c1 (stereo unspecified) [Racepinephrine HCl],0.243 ± 0.0062,0.302 ± 0.0045,0.291 ± 0.0096,0.199 ± 0.0083,0.186 ± 0.0042,0.155 ± 0.0036,0.27 ± 0.052,0.44 ± 0.018,0.193 ± 0.0072,0.273 ± 0.06,0.605 ± 0.029,0.4177 ± 0.0019,0.288 ± 0.015
CC[C@H](c1ccc(O)cc1)[C@@H](CC)c1ccc(O)cc1 [Hexestrol],0.0495 ± 0.0091,0.048 ± 0.0092,0.0398 ± 0.00072,0.0479 ± 0.0054,0.0459 ± 0.0019,0.0616 ± 0.024,0.0495 ± 0.0033,0.0486 ± 0.0013,0.0653 ± 0.019,0.054 ± 0.0072,0.054 ± 0.0093,0.0666 ± 0.025,0.05173 ± 0.0004
